Experimental data: PubChem BioAssay (Tox21)
The source made the active and inactive calls. Calls follow the shape of the dose curve; as a rule, active = well fitted inhibition curve with a large enough effect in the repeat runs (not every such curve was filed as active); inconclusive = weak or mixed curves; inactive = flat fitted curve, though single readings scatter.

Target: Thyrotropin-releasing hormone receptor (Homo sapiens) (UniProt P34981)
Assay: qHTS assay to identify small molecule antagonists of the thyrotropin-releasing hormone receptor (TRHR) signaling pathway (AID 1346877)
Conditions: TRHR-HEK293, TRH-induced calcium fluorescence, antagonist mode; series mostly up to 51.3 µM; activity, negative = inhibition: at the top concentration
From the text: National Center for Advancing Translational Sciences [NCATS]
NIH Chemical Genomics Center [NCGC]
U.S. Environmental Protection Agency [EPA]
National Institutes of Environmental Health Sciences [NIEHS]
National Toxicology Program [NTP]
U.S. Food and Drug Administration [FDA]
Thyrotropin-releasing hormone (TRH) receptor (TRHR) is a G-protein-coupled receptor which binds the tripeptide thyrotropin releasing hormone. TRHR is found in the brain and, when bound by TRH, acts (through phospholipase C) to increase intracellular inositol trisphosphate. It plays a crucial role in the anterior pituitary where it controls the synthesis and secretion of thyroid stimulating hormone and prolactin. The TRHR-Hek293 assay is a cell-based assay, and it has the potential to screen G protein-coupled receptors. A compound/drug can either activate (agonist) or suppress (antagonist) GPCRs that can be monitored by levels of intracellular calcium. In this assay, the Tox21 10K compound library was screened to identify potential TRHR antagonists.
Tox21 Assay Protocol Summary:
The TRHR-Hek293 cells were dispensed at 1500cells/4uL/well in 1536-well black-clear bottom plates using a Multidrop dispenser. After the assay plates were incubated at a 37 C/5% CO2 incubator for 18 hours, 4 uL of Dye-Loading Solution was added to each well. The plates were incubated at 37 C for 2 hours. For agonist mode, 23 nL of compounds dissolved in DMSO, positive controls or DMSO only was transferred to the assay plate by a pin tool. The fluorescence intensity in the plates was measured using FDSS 7000EX kinetic plate reader for 3 min at 1 sec intervals. For antagonist mode, 23 nL of compounds dissolved in DMSO, positive controls or DMSO only was transferred to the assay plate by a pin tool. After 5 min incubation at room temperature, 1 uL of TRH was added on the top of the cell/compound mixtures to achieve a final agonist concentration of 1 nM. The fluorescence intensity in the plates was measured using FDSS 7000EX kinetic plate reader for 3 min at 1 sec intervals. Each test compound was measured at 15 concentrations and in triplicates.
% is scaled to controls: 0 for no effect and ±100 for the full control effect.

Chain of Thyrotropin-releasing hormone receptor (Homo sapiens) (P34981 whole entry, looked up): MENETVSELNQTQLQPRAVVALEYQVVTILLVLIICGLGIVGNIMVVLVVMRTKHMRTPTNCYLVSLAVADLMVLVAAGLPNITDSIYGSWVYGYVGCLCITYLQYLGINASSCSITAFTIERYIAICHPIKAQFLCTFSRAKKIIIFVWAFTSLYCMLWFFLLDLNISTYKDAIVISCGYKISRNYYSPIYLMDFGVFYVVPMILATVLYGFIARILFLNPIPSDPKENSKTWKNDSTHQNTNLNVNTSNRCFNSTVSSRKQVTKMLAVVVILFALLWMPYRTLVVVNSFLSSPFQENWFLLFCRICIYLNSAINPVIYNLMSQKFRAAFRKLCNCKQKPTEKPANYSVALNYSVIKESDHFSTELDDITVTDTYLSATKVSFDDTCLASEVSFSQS

Compound | activity, negative = inhibition
SCCc1cnccn1 | 1.39% (inactive)
CCc1ccc(C)cc1 | -0.175% (inactive)
CCOc1ncc(F)c(=O)[nH]1 | -2.55% [at 23.6 µM] (inactive)
O=S(=O)(O)CO | -7.07% (inactive)
CC1=CC[C@@]23C[C@@H]1C(C)(C)[C@@H]2CC[C@H]3C | 1.6% (inactive)
O=C(O)c1cc(Cl)cc(Cl)c1O | -1.7% (inactive)
CCCCCCCCCCCCCOC(=O)CCSCCC(=O)OCCCCCCCCCCCCC | 4.46% [at 10.5 µM] (inactive)
CC(C)N=C=NC(C)C | 2.52% (inactive)
Cc1cc(CCC(=O)OCCOCCOCCOC(=O)CCc2cc(C)c(O)c(C(C)(C)C)c2)cc(C(C)(C)C)c1O | 2.75% (inactive)
CCCCCCCCCCCC(=O)OCC(O)CO (stereo not given) | -2.34% (inactive)
Oc1cccc2[nH]ccc12 | 4.47% [at 23.6 µM] (inactive)
CC(C)c1ccc(C#N)cc1 | 5.24% (inactive)
C/C(C=O)=C\c1ccccc1 | 0.247% (inactive)
O=C(Oc1ccccc1)c1ccc2ccccc2c1O | 0.977% (inactive)
COC(C)(C)OC | -2.7% (inactive)
N[C@@H](Cc1cc(I)c(O)c(I)c1)C(=O)O | 27.6% [at 23.6 µM] (inactive)
O=C(O)CCC(=O)OC[C@@H](NC(=O)C(Cl)Cl)[C@H](O)c1ccc([N+](=O)[O-])cc1 | -5.37% [at 23.6 µM] (inactive)
COc1cc(NS(=O)(=O)c2ccc(N)cc2)nc(C)n1 | 0.212% [at 23.6 µM] (inactive)
CC(C)C(=O)OCCOc1ccccc1 | -3.63% (inactive)
C1=CCC2CC=CC2C1 (stereo not given) | -2.01% (inactive)

Compound | activity, negative = inhibition
NC(=O)CCCCC(N)=O | 3.32% (inactive)
CCN(Cc1cccc(S(=O)(=O)O)c1)c1ccc(C(=C2C=CC(=[N+](CC)Cc3cccc(S(=O)(=O)O)c3)C=C2)c2ccccc2S(=O)(=O)[O-])cc1 | 1.43% [at 23.6 µM] (inactive)
CCN(CC)c1cccc(O)c1 | -0.608% (inactive)
BrC(Br)C(Br)Br | 0.19% (inactive)
NC(=O)c1ccccc1[N+](=O)[O-] | 1.19% (inactive)
CCN(CC)CCOC(=O)C(c1ccccc1)c1ccccc1 | 5.19% [at 23.6 µM] (inactive)
CCCCOC(=O)CCCCC(=O)OCCCC | 2.11% (inactive)
COc1ccc(CCN(C)CCCN2CCc3cc(OC)c(OC)cc3CC2=O)cc1OC | 0.702% [at 23.6 µM] (inactive)
O=C(O)c1cccc(C[C@@H]2COc3ccc(OCc4nc5cc(F)ccc5s4)cc3[C@@H]2O)c1 | 5.41% (inactive)
CC1=CC[C@@H]2C[C@H]1C2(C)C | 3.09% [at 10.5 µM] (inactive)
CC(O)Cn1cnc2c1c(=O)n(C)c(=O)n2C (stereo not given) | -2.55% [at 23.6 µM] (inactive)
COc1ccc(/C=C/C(=O)c2ccc(OC)cc2OC)cc1 | -0.492% [at 23.6 µM] (inactive)
CCN(CC)c1ccc(C(=C2C=CC(=[N+](CC)CC)C=C2)c2ccc(S(=O)(=O)O)cc2S(=O)(=O)[O-])cc1 | 1.3% (inactive)
COc1cc(C(C)=O)ccc1OCCCN1CCC(c2noc3cc(F)ccc23)CC1 | -0.0753% [at 23.6 µM] (inactive)
CC(CCc1ccc(O)cc1)NCCc1ccc(O)c(O)c1 (stereo not given) | -3.61% [at 23.6 µM] (inactive)
C[C@@H]1C[C@H]2[C@@H]3CCC4=CC(=O)C=C[C@]4(C)[C@@]3(F)[C@@H](O)C[C@]2(C)[C@@]1(O)C(=O)COP(=O)(O)O | -3.81% (inactive)
COC(CC(C)CCCC(C)(C)O)OC (stereo not given) | 1.7% (inactive)
COc1ccc(-c2cc(C(F)F)nn2-c2ccc(S(N)(=O)=O)cc2)cc1F | -8.73% [at 23.6 µM] (inactive)
CCN(CC)C(=O)/C(C#N)=C/c1cc(O)c(O)c([N+](=O)[O-])c1 | -5.36% [at 23.6 µM] (inactive)
FC(F)(F)C(F)(F)C(F)(F)C(F)(F)CCI | 5.68% [at 23.6 µM] (inactive)
